Shown are actives, neighbours in structure and some others; about 2.2% of the full set was active somewhere.
ZTA DNA inh = counter-screen for EBNA-1 inhibitors: inhibitors of Epstein-Barr virus ZTA; ZTA-DNA binding, fluorescence polarization; 0.15% of 320,000 active; P03206; inhibition, % at 11 µM; in the data active = inhibition above about 33%
Target sequence (P03206 whole entry, looked up): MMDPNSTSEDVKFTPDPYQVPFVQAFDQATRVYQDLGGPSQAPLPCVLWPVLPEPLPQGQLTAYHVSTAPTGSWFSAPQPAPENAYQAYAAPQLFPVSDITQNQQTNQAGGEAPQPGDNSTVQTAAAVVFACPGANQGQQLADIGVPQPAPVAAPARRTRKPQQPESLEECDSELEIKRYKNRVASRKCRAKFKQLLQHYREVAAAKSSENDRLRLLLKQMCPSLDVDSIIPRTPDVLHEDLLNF
EBNA-1 inhibitor = blocks EBNA-1 binding to DNA | EBNA-1 DNA binding, fluorescence polarization | 0.34% of 300,000 active | inhibition, % at 14.8 µM | AID 1950; in the data active = inhibition above about 28%
PolyA inh = yeast polyadenylation inhibition | activity score, % at 12 µM | S. cerevisiae SKY197-pL101 polyadenylation reporter, beta-gal luminescence; efflux-impaired pdr1/pdr3 knockout yeast; score 100 = 6 SD above DMSO | AID 1875 | 0.02% of 300,000 active;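 active = lowest replicate activity score at least 50, where 100 means six control SD above control mean; inconclusive = lowest score under 50 but half or more replicates reach 50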;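 also: yeast exposed to compound for 9 h at 30 °C; higher score means more reporter readthrough which indicates perturbed polyadenylation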
NALP1 yeast inh = blocks the NALP1 inflammasome reconstituted in yeast; S. cerevisiae NALP1/ASC/caspase-1 growth, X-gal OD620, 72 h; inhibition, % at 10 µM; 0.61% of 280,000 active; in the data active = inhibition mostly above about 24%, no sharp cut-off; inactive = mostly below about 32%
dFosB act-1 = mouse delta FosB homodimer activation; AID 493131; purified delta FosB, TAMRA-CDK5 oligo fluorescence polarization; percent of positive-control signal above neutral wells; 0.99% of 340,000 active; activation, % at 25 µM;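 active = mean activation above about 17%, with every replicate also reaching it, limit read from the data, passing the limit was not always enough; inconclusive = only one of the two conditions met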
Target sequence (P13346 whole entry, looked up): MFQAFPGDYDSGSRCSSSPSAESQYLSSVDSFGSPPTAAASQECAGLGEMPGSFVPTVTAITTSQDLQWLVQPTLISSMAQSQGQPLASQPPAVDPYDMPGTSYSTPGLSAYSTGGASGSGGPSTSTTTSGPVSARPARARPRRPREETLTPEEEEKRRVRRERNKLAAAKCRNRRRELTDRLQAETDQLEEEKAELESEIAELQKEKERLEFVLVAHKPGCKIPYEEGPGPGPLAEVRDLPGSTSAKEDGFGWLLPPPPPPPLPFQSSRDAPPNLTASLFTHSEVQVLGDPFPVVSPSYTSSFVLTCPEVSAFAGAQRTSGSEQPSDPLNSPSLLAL
NLRP3 yeast inh = NALP3 inhibition in yeast; Yeast reconstituted NLRP3/ASC/caspase-1, beta-gal luminescence, 24 h; inhibition, % at 10 µM; 0.39% of 330,000 active;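 active = inhibition of 50% or more; inactive = inhibition below 50%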;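 also: plate controls were induced DMSO wells for no effect and uninduced yeast grown without galactose for full effect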
dFosB act-2 = enhances mouse delta FosB homodimer binding to DNA | 2,400 tested, under 10 active | purified delta FosB, TAMRA-CDK5 oligo fluorescence polarization; normalised: neutral wells 0, positive control 100 | AID 588690 | shares compounds with dFosB act-1 | activation, % at 24.9 µM;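 active = highest replicate activation at or above 34% and every replicate reaching that threshold; inconclusive = meets only one of the two criteria; inactive = meets neither criterion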;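 also: higher polarization means more probe DNA bound by delta FosB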
An asterisk follows results filed as active; ? = inconclusive; nt = no result shown.

SMILES	ZTA DNA inh	EBNA-1 inhibitor	PolyA inh	NALP1 yeast inh	dFosB act-1	NLRP3 yeast inh	dFosB act-2
Cc1c(NC(=O)CSC(=S)N2CCCC2)c(=O)n(-c2ccccc2)n1C	18.2	-5.8	22.5	nt	0.1	26.7	nt
Cc1cccc(-c2nsc(SCC(=O)Nc3nccs3)n2)c1	19.0	-7.6	-4.5	5.5	-1.1	7.6	nt
CN(CC(=O)Nc1ccc(Cl)cc1)C(=O)CCc1nc2sc3c(c2c(=O)[nH]1)CCCC3	3.2	-11.8	-13.8	nt	28.5*	13.0	0.7
COC(=O)c1ccc(C2C(Oc3ccc(OC)cc3)C(=O)N2CCc2ccc(F)cc2)cc1 (configuration not stated)	-1.7	-4.7	-7.4	9.0	23.2*	-13.5	-0.6
Oc1ccc2ccccc2c1/C=N/Nc1ccccc1	1.6	-5.9	0.8	35.5	-6.0	0.9	nt
CN(CC(=O)Nc1ccccc1C(F)(F)F)C(=O)CCc1nc2sc3c(c2c(=O)[nH]1)CCCC3	7.3	4.5	-8.3	16.4	22.5*	22.2	1.6
COc1ccc2cc(C(=O)Nc3ccc(F)cc3)sc(=O)c2c1OC	3.4	-1.2	28.0	7.8	33.5*	12.3	1.3
Cc1ccc(C(=O)c2oc3ccccc3c2NC(=O)c2cc(-c3ccccc3O)n[nH]2)cc1	3.7	1.6	8.4	32.6	30.9*	-5.8	-4.8
Cc1cc(Cl)c2oc(C(=O)N(C)Cc3cc(C)[nH]n3)c(C)c2c1	-12.1	-1.8	1.6	3.4	-16.1	29.8	nt
CN(C)c1ccc(N=Nc2ccc3ncccc3c2)cc1	nt	nt	nt	nt	-17.5	nt	nt
CCc1nn(CC(=O)NCCC2=CCCCC2)c(=O)c2cc3cc(F)ccc3n12	-4.7	-1.0	-8.5	14.5	40.6*	6.1	-5.7
COc1ccc(C2(CNC(=O)c3ccc(C)cc3)CCOCC2)cc1	0.5	9.8	-0.9	12.8	-4.4	2.6	nt
COc1ccc(COCC(O)CN2CCC(CN3C(=O)c4cccc5cccc(c45)C3=O)CC2)cc1OC (configuration not stated)	0.8	11.2	16.2	12.2	27.6*	3.9	5.3
COc1cccc(-c2cc(C(=O)Nc3nc4ccccc4s3)c3ccccc3n2)c1	-1.2	4.3	-7.4	14.8	4.2	8.6	nt
Cc1cccc(C)c1NC(=O)c1cc2c(=O)c3ccccc3oc2nc1C(F)(F)F	10.1	-3.7	2.1	-0.7	49.8*	20.0	-10.0
COc1cccc(N2CC(C)Cn3c2nc2c3c(=O)[nH]c(=O)n2C)c1 (configuration not stated)	nt	nt	1.0	5.0	1.7	12.2	nt
CCOC(=O)N=Nc1c(O)n(CC(=O)OC)c2ccccc12	-14.1	-2.6	-11.5	16.4	-8.1	26.5	nt
NS(=O)(=O)c1ccc(NC(=O)c2ccc3c(c2)OCO3)cc1	2.6	9.8	-8.4	-22.9	8.7	4.7	nt
O=C(NC(=S)Nc1nc(-c2cccc([N+](=O)[O-])c2)cs1)c1ccccc1Cl	-10.1	5.3	8.4	22.1	88.2*	11.7	4.6
COc1ccc(S(=O)(=O)Nc2cccc(-c3ccc4nncn4n3)c2)cc1	-4.0	-9.8	8.9	nt	21.2*	12.0	3.3
O=C(CSc1ccccn1)Nc1ccc(Br)cn1	12.9	1.3	3.1	16.3	1.6	35.6	nt
COc1ccc2cc(C(=O)Nc3ccc(Cl)cc3)sc(=O)c2c1OC	5.9	19.3	-5.6	26.2	70.7*	18.0	5.4
COc1cc(-c2nc(-c3ccc(NC(=O)c4ccc5c(c4)OCO5)cc3)no2)cc(OC)c1OC	-14.5	-2.0	-2.9	18.5	43.0*	20.4	3.1
CN(C)c1ccc(C=c2c3ccccc3n3c2c2ccccc2[n+]3C)cc1	nt	nt	nt	nt	-258.6	nt	nt
COc1cc2ccccc2cc1C(=O)N(CCN(C)C)c1nc2ccc(Br)cc2s1	-11.7	-6.9	3.1	14.9	44.0*	13.2	4.7
SMILES	ZTA DNA inh	EBNA-1 inhibitor	PolyA inh	NALP1 yeast inh	dFosB act-1	NLRP3 yeast inh	dFosB act-2
CCOc1ccc(CCNC(=O)CCC(=O)N2CCOc3ccccc32)cc1OCC	4.8	12.3	1.2	9.4	-3.5	17.6	nt
O=C(CSc1nc2ccccc2c(=O)n1-c1ccccc1)c1c[nH]c2ccccc12	-1.9	37.2*	-13.9	17.4	28.6*	-8.3	4.8
Cc1cccc(-c2nsc(SCC(=O)Nc3ccc4c(c3)OCO4)n2)c1	-18.4	-2.8	?	23.9	19.6*	30.3	-0.3
Nc1ncc(Br)cc1S(=O)(=O)NCCC(=O)N1CCN(c2ccccc2)CC1	13.9	12.7	-3.6	19.3	-4.6	4.1	nt
Cn1c(=O)cc(OCCCC(=O)Nc2ccc3c(c2)OCCO3)c2ccccc21	-7.8	-12.6	-6.1	2.2	43.8*	13.9	2.1
O=c1c2ccc(Cl)cc2[nH]c(=S)n1Cc1cccnc1	-9.1	-1.7	6.1	2.9	19.5*	8.0	6.3
Cc1ccc(CSc2nnc(SCC(=O)N/N=C/c3c[nH]c4ccccc34)s2)cc1	nt	nt	3.6	-14.3	81.1*	nt	8.5
CC(=O)Nc1ccc(-n2nnnc2SCC(=O)Nc2cccc(NC(=O)c3ccco3)c2)cc1	4.2	6.5	5.4	nt	33.0*	-13.1	8.2
COc1cccc(NC(=O)Cn2c3ccc(F)cc3c3nc4n(c(=O)c32)CCCS4)c1	-4.3	0.6	-0.9	1.1	12.3	0.9	nt
Cc1ccc(OCCCCCCN2CCNCC2)c(Br)c1	-4.7	0.0	-67.0	nt	22.5*	17.9	-2.0
COc1ccc(Br)cc1CSC(=N)N	9.3	4.3	6.5	7.4	-1.1	-11.7	nt
CCN(c1ccccc1)S(=O)(=O)c1ccc(OC)c(NC(=O)c2cc(F)c(F)c(F)c2F)c1	nt	nt	nt	nt	9.0	-4.8	nt
Cc1ccc(C(=O)Nc2nc(-c3ccccn3)cs2)s1	-6.1	nt	nt	nt	-25.6	39.8	nt
O=C(Nc1nc(-c2ccc(F)cc2)cs1)c1cccnc1	-2.4	1.4	-7.6	7.0	34.4*	15.8	1.3
CNc1ccccc1C(=O)OC	-6.3	2.5	-4.8	5.7	-5.8	2.8	nt
CC(Oc1ccc2ccccc2c1)C(=O)NNC(=O)Nc1ccccc1F (configuration not stated)	nt	nt	14.8	6.9	-9.8	-6.9	nt
Cc1ccc(C(=O)OCC(=O)Nc2ccc(N(C)C)cc2)cc1NC(=O)c1ccco1	-8.5	8.7	-1.0	11.0	-13.6	5.6	nt
COC(=O)c1sc2ncccc2c1OCc1c(Cl)cccc1Cl	-6.5	-3.8	-12.1	2.6	35.2*	-1.4	5.4
Cc1nnc(SCc2nc3sc4c(c3c(=O)[nH]2)CCCC4)[nH]c1=O	9.2	6.7	-4.9	0.2	-0.2	-8.5	nt
